Data reported in article PMC7826789 (International Journal of Molecular Sciences, 2021).

What was measured:
Settings in all cases: Compound Concentration (nM):1000
[1] = tested on: T1, RSK3(Kin.Dom.1-N-terminal)
T1 construct: gene RPS6KA2

[2] = tested on: T2, RSK3(Kin.Dom.2-C-terminal)
T2 construct: gene RPS6KA2

[3] = tested on: T3, RSK4(Kin.Dom.1-N-terminal)
T3 construct: gene RPS6KA6

[4] = tested on: T4, RSK4(Kin.Dom.2-C-terminal)
T4 construct: gene RPS6KA6

S6K1 = tested on: T5, S6K1
T5 construct: gene RPS6KB1

SBK1 = tested on: SBK1
SGK2 = tested on: SGK2
SGK3 = tested on: SGK3
SGK = tested on: T6, SGK
T6 construct: gene SGK1

SIK2 = tested on: SIK2
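Note: KINOMEscan scanMAX binding as percent activity remaining versus control; lower means stronger binding.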

Row | Compound | Percent Control [1] [%] | Percent Control [2] [%] | Percent Control [3] [%] | Percent Control [4] [%] | Percent Control (S6K1) [%] | Percent Control (SBK1) [%] | Percent Control (SGK2) [%] | Percent Control (SGK3) [%] | Percent Control (SGK) [%] | Percent Control (SIK2) [%]
1 | CCn1c(-c2nonc2N)nc2c(C#CC(C)(C)O)nc(OCCNC)cc21.Cl [GSK949675] | 99 | 100 | 100 | 100 | 100 | 96 | 100 | 92 | 94 | 90
2 | NS(=O)(=O)c1ccc(Nc2ncc(-c3ccccc3)o2)cc1 [GW572399X] | 100 | 100 | 96 | 100 | 100 | 100 | 93 | 60 | 48 | 100
3 | Cc1cc(O)cc(C)c1/C=C/c1cncc(C(N)=O)c1 [GW435821X] | 100 | 100 | 96 | 100 | 100 | 100 | 100 | 84 | 100 | 53
4 | Cl.O=S1CCN(Cc2ccc(-c3ccc4ncnc(Nc5ccc(OCc6ccccc6)c(F)c5)c4c3)o2)CC1 [GW576924A] | 100 | 100 | 97 | 100 | 97 | 100 | 100 | 78 | 100 | 81
5 | CCS(=O)(=O)c1ccc(OC)c(Nc2ncc(-c3cccc(OC)c3)o2)c1 [GW580509X] | 100 | 100 | 94 | 100 | 100 | 100 | 100 | 91 | 100 | 91
6 | NS(=O)(=O)c1ccc(N/N=C2\C(=O)Nc3ccc(C(=O)NCc4ccncc4)cc32)cc1 [GW300657X] | 100 | 80 | 56 | 80 | 78 | 37 | 81 | 12 | 36 | 100
7 | COc1cc2ncn(-c3cc(O[C@H](C)c4ccccc4Cl)c(C(N)=O)s3)c2cc1OC [GSK237701A] | 100 | 90 | 45 | 94 | 68 | 83 | 87 | 75 | 90 | 65
8 | COc1cc2ncnc(Nc3ccc4c(cnn4Cc4ccccc4)c3)c2cc1OC.Cl [GW282449A] | 100 | 100 | 92 | 100 | 100 | 100 | 100 | 100 | 100 | 68
9 | NS(=O)(=O)c1ccc(N/N=C2\C(=O)Nc3ccc(-c4cnco4)cc32)cc1 [GW276655] | 100 | 87 | 61 | 90 | 100 | 76 | 76 | 53 | 38 | 100
10 | C/C(Nc1ccc(S(N)(=O)=O)cc1)=C1/C(=O)Nc2ccccc21 [GW335962X] | 83 | 82 | 47 | 86 | 60 | 100 | 71 | 26 | 21 | 90
11 | C[C@@H](Oc1cc(-n2cnc3ccc(OC4CCN(C)CC4)cc32)sc1C(N)=O)c1ccccc1Cl [GSK579289A] | 48 | 67 | 19 | 80 | 62 | 62 | 100 | 84 | 90 | 100
